# PI5P4Ka inh: inhibitors of human PI5P4K alpha. PI5P4Kalpha enzyme, ADP-Glo luminescence, 60 min; active compounds read low. AID 652105. max response, %. P48426. 1.2% of 330,000 active; active = max response of -50% or lower; inconclusive = between -30% and -50%; inactive = -30% or higher; note: value at the top dose of about 77 µM
#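 ADP-Glo luminescence end-point read after a 60 min room-temperature kinase reaction of PI5P4Kalpha plus substrate, initiated with ATP at 5 microM final. Buffer: 0.038 M HEPES pH 7.4, EGTA, 0.1% CHAPS, 5% DMSO.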
# FEN1 inh: inhibitors of human flap endonuclease 1; 0.35% of 390,000 active; Potency, µM (highest dose often 114 µM), for inactives: at the top dose activity change, negative = inhibition, actives largely listed as inhibitors; P39748; Recombinant FEN1 flap cleavage, fluorescence, 15 min; note: potency is the fitted concentration of half-maximal effect; nearly all actives have a fitted effect of over 65% in size
# Target sequence (P39748 whole entry, looked up): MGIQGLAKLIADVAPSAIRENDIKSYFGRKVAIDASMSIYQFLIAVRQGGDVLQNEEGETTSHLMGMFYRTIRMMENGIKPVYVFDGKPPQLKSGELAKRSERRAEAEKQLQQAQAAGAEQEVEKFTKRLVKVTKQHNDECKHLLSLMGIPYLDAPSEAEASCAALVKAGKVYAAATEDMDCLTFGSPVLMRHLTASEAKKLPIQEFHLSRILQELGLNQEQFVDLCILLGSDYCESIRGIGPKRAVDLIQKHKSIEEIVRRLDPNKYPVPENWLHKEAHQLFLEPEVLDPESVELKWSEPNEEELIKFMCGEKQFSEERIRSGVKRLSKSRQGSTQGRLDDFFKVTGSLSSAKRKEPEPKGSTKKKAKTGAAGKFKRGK
#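 Compounds are tested as a concentration series against 10 nM FEN1; after a 15 min room-temperature preincubation, 50 nM substrate starts cleavage, with plate reads at 0 and 15 min. Normalized responses are fitted by a Hill equation.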
# GCN5L2 inh: GCN5L2 (KAT2A) acetyltransferase inhibition; GCN5L2 HAT assay, ThioGlo1 CoA-SH fluorescence; 0.21% of 390,000 active; Potency, µM (highest dose often 58.9 µM), without a hit: at the top dose activity change, negative = inhibition, actives largely listed as inhibitors; note: potency is the fitted concentration of half-maximal effect
#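 Compounds, pin-transferred from DMSO stocks, meet 20nM GCN5L2 for 15 min before the reaction begins with H3(1-25) peptide (75uM) and acetyl-CoA (70uM). Thiol-reactive ThioGlo1 reports CoA release over 20 min at room temperature.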
# RECQ1 helicase: blocks DNA unwinding by human RECQ1 | P46063 | 0.54% of 240,000 active | RECQ1 DNA unwinding, red fluorescence kinetic read | Potency, µM (series often up to 57.3 µM), inactives show top-dose activity, negative = inhibition, actives largely listed as inhibitors;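 note: potency is the fitted concentration of half-maximal effect; plate controls were vehicle for no effect and no enzyme for full effect; nearly all actives have a fitted effect of over 30% in size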
#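 RECQ1T1 50 nM; forked duplex (20 bp + 30-nt ss tails) 200 nM, ATP 2 mM final; pH 8.0, 2 mM MgCl2, 2.5 ug/ml poly(dI-dC); 15 min compound preincubation; discontinuous kinetic read over 2 h at RT.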
# BLM helicase inh: Bloom syndrome helicase (human) inhibition. P54132. recombinant BLM DNA unwinding, fluorescence dequenching. Potency, µM (top dose mostly 56.1 µM), without a hit: top-dose activity change, negative = inhibition, most hits filed as inhibitors. 0.2% of 350,000 active. AID 2528;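 note: potency is the fitted concentration of half-maximal effect; plate controls were vehicle for no effect and no enzyme for full effect; nearly all actives have a fitted effect of over 35% in size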
# APEX1 inh: APE1 (human) endonuclease inhibition | P27695 | recombinant APE1, TAMRA/BHQ-2 abasic DNA cleavage fluorescence | Potency, µM (series often up to 65.8 µM), inactives show at the highest dose activity change, negative = inhibition, actives largely listed as inhibitors | 0.35% of 350,000 active | AID 2517;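 note: potency is the fitted concentration of half-maximal effect; plate controls were vehicle for no effect and reference inhibitor for full effect; nearly all actives have a fitted effect of over 55% in size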
#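 Quantitative HTS: incision of a TAMRA/BHQ-2 double-stranded substrate bearing a tetrahydrofuran abasic site by 0.75 nM APE1 raises fluorescence. Substrate 50 nM final, added after 15 min compound preincubation at room temperature; progress as third-minus-first kinetic read difference.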
# ADP-Glo counter: counter-screen for PI5P4K inhibitors: ADP-Glo detection interference, no enzyme | shares compounds with PI5P4Ka inh | 1,100 tested, under 10 active | Potency, µM (doses to about 76.9 µM), without a hit: at the top dose activity change, negative = inhibition, hits mostly inhibitors | ADP-Glo detection counter-screen, luciferase luminescence, no enzyme | AID 743285
# The depositor's hits bear a star; i = inactive; ? = inconclusive; · = not tested or not shown; [ ] = remark or other dose. Hits are enriched below; roughly 1.5% of the tested compounds scored in any of these assays. Unless noted, calls come from the whole dose curve; as a rule, active = well fitted curve in the direction sought with a large enough effect; inconclusive = small, poorly fitted or top-dose-only effect, or another doubt; inactive = no such curve, though single readings can be large; an effect the other way counts as inactive or inconclusive. Unless noted, % is set by controls: 0 for no effect and ±100 for the full control effect.
SMILES,PI5P4Ka inh,FEN1 inh,GCN5L2 inh,RECQ1 helicase,BLM helicase inh,APEX1 inh,ADP-Glo counter
Cc1ccc(Nc2cc(=O)[nH]c(=O)[nH]2)cc1C,-7.2,0.8%,-2.5%,i,0.3%,-1.1%,·
Nc1nc(N)c2cc(Sc3ccc4ccccc4c3)ccc2n1,-50.9*,-6.7%,-5.0%,-17.3%,4.5%,-0.4%,-0.2%
O=C1NC(=O)C(=Cc2ccc(Cl)c(Cl)c2)S1,-26.0,0.3%,·,·,·,·,·
Cc1ccc(Nc2nc(-c3sc(N)nc3C)cs2)cc1,-54.2*,1.1%,-28.4%,·,-4.2%,?,-3.1%
Cc1ccccc1CN1C(=O)C(C)S/C1=N/N=C/c1ccco1 (stereo not drawn),-2.2,-12.3%,-20.5%,-13.3%,?,7.3%,·
COc1ccc2c(CC(=O)OCC(=O)Nc3cccc(C)c3)coc2c1,-56.3*,?,-16.6%,·,·,-24.2%,-0.4%
Nc1c(C(=O)O)cnc2c(-c3ccc(Cl)cc3)cnn12,-84.0*,-17.1%,-4.1%,-8.0%,-3.2%,-5.9%,-1.5%
Cc1ccc(C2C(C#N)=C(N)Oc3n[nH]c(-c4cccnc4)c32)o1 (stereo not drawn),?,-0.2%,-9.4%,-10.7%,-6.0%,17.8%,·
Cc1ccc2c(CC(=O)OCC(=O)N(CC(C)C)c3c(N)n(Cc4ccccc4)c(=O)[nH]c3=O)coc2c1,-58.9*,-2.6%,-8.9%,·,·,-28.3%,-0.9%
CCOC(=O)Cc1cc(=O)n2[nH]c(-c3ccccc3)c(-c3ccccc3)c2n1,-50.2*,-0.2%,-6.8%,-5.5%,-18.0%,9.6%,3.2%
COc1ccc(C(=O)OCC(=O)Nc2sccc2C(N)=O)cc1OC,-7.2,-1.3%,-10.9%,?,-4.7%,0.7%,·
CN(CC(=O)Nc1c(Cl)cccc1Cl)C(=O)c1cccc(S(=O)(=O)NCc2ccccc2)c1,-4.8,-0.9%,-0.7%,·,·,10.6%,·
Cc1ccc(CSCC(=O)N2CCOCC2)cc1,-51.5*,2.9%,-9.9%[0.501 µM],-11.1%,0.8%,8.4%,-1.6%
Cc1ccccc1CN1C(=O)C(C)Sc2ccc(-c3ccco3)cc21 (stereo not drawn),-53.6*,·,·,·,·,·,-3.7%
Cc1ccn2c(=O)nc(SCC(=O)NCc3ccccc3Cl)nc2c1,-58.8*,-7.0%,-17.4%,·,·,-25.1%,-4.1%
Cn1c(SCCOc2ccccc2)nnc1-c1ccc(NC(=O)CCc2ccccc2)cc1,·,2.2%,·,·,·,·,·
COC(=O)C1=C(C(=O)OC)[C@@H]2N(C)c3ccc(OC)cc3[C@@]23C[C@@H](C(=O)OC)N(C(C)=O)C3=N1,·,·,·,-6.0%[11.5 µM],-0.7%[12.4 µM],-3.2%[12.4 µM],·
S=C(NCc1ccco1)NCc1ccco1,-75.7*,-1.1%,·,·,·,·,-0.3%
CCc1c(C)sc(NC(=O)c2ccoc2C)c1C(N)=O,-65.7*,-5.2%,?,·,-1.9%,5.0%,-3.3%
CC(C)(C)n1ncc2c(=O)n(Cc3ccc(F)cc3)cnc21,·,13.3%,·,·,·,12.3%,·
NCCCC[C@H](NC(=O)[C@H](CCCN=C(N)N)NC(=O)[C@H](CO)NC(=O)[C@H](CCCN=C(N)N)NC(=O)[C@@H](N)Cc1ccc(O)cc1)C(=O)N[C@@H](Cc1ccc(O)cc1)C(=O)N[C@@H](CO)C(=O)N[C@@H](CO)C(=O)N[C@@H](Cc1c[nH]c2ccccc12)C(=O)N[C@@H](Cc1ccc(O)cc1)C(=O)O,·,·,-24.9%,-9.9%,6.4%,-4.7%,·
O=C(NNC(=O)c1cccnc1)NC1CCCCC1,0.4,-2.3%,-4.3%,1.4%,-5.4%,-2.7%,·
CC(C)(C)n1ncc2c(=O)n(Cc3cccc(OC(F)F)c3)cnc21,·,-0.6%,·,·,·,-7.9%,·
Cc1cc(C)c(N(Cc2ccccc2)S(=O)(=O)c2ccc(OCCNC(=O)c3cc4ccccc4o3)cc2)c(C(=O)NO)c1,·,·,-8.9%,-4.8%,-8.8%,-9.6%,·
